# Test results as given in PubChem BioAssay (NCATS).
# Inconclusive results are not listed. Calls of active or inactive are those of the source. The call rests on the fitted dose curve; in most records, active means well fitted inhibition curve with a large enough effect; inconclusive means small, poorly fitted or top-dose-only effect; inactive means flat fitted curve, though single readings scatter.
# Biological target: Tyrosyl-DNA phosphodiesterase 1 (Homo sapiens) (UniProt Q9NUW8)
# Test: Confirmation Assay for Inhibitors of Tyrosyl-DNA Phosphodiesterase (TDP1) (AID 489007); further: nearly all actives have a fitted effect of over 40% in size
# Conditions: recombinant human TDP1 enzymatic activity, dose-response
# Summary of the method: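 Recombinant human Tdp1 (1 nM final), expressed in E. coli, preincubated 15 min with compound. Then 15 nM 5'-biotin/3'-phosphotyrosine-FITC DNA substrate added for 5 min at room temperature. AlphaScreen beads (10 ug/ml) added for 10 min; cleavage gives signal loss.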
# Potency means the concentration at half of the fitted maximal effect.
# Chain of Tyrosyl-DNA phosphodiesterase 1 (Homo sapiens) (Q9NUW8 whole entry, looked up): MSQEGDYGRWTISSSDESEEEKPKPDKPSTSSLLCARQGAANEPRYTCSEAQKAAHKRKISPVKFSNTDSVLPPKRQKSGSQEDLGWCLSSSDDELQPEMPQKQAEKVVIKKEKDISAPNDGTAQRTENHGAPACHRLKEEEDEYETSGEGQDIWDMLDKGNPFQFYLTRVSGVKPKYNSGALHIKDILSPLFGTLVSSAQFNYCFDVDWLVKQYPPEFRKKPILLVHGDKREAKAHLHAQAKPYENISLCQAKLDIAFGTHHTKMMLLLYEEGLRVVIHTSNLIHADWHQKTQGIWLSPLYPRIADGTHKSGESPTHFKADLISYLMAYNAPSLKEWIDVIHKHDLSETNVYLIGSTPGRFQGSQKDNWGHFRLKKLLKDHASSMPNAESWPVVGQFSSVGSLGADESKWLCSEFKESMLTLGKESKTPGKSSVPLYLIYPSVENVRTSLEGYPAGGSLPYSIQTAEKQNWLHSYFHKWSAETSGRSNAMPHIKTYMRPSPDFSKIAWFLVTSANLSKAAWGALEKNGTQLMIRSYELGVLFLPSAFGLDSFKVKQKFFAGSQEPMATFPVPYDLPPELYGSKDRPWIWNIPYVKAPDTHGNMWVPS
row,SMILES,Potency
1,Cc1ccc(C(=O)O)cc1-c1ccc(/C=C2\SC(=O)N(CC(=O)Nc3ccccc3)C2=O)o1,6.31 µM (active)
2,CC(=O)c1ccc(NC(=O)c2ccc3nc(-c4ccco4)c(-c4ccco4)nc3c2)cc1,7.08 µM (active)
3,O=C(O)c1ccc(-c2ccc(/C=C3\NC(=O)N(Cc4ccc(Cl)cc4)C3=O)o2)cc1Cl,3.55 µM (active)
4,CCn1c(SCc2nc3sc(C(=O)O)c(C)c3c(=O)[nH]2)nc2ccccc21,3.16 µM (active)
5,O=C(O)c1cc(-c2ccc(/C=C3\NC(=O)N(c4ccccc4)C3=O)o2)ccc1Cl,7.08 µM (active)
6,CC(=O)c1ccc(S(=O)(=O)N2Cc3ccccc3CC2C(=O)O)cc1 (stereo not given),15.8 µM (active)
7,Oc1ccc(/C=N/N2CCOCC2)c(O)c1O,100 µM (active)
8,CCc1nnc(NC(=O)c2sc3nc4c(cc3c2N)CCCCCC4)s1,112 µM (active)
9,O=C1CCCC(O)=C1N=Nc1ccc(C(=O)O)cc1,1.41 µM (active)
10,Cc1ccc(C(=O)O)cc1-c1ccc(/C=C2/NC(=O)N(c3ccccc3)C2=O)o1,7.08 µM (active)
11,C=CCc1cccc2cc(C(=O)Nc3ccc(S(=O)(=O)Nc4nnc(CC)s4)cc3)c(=O)oc12,15.8 µM (active)
12,COc1ccc2nc(N3CCCCC3)c(C#N)cc2c1,31.6 µM (active)
13,O=C(O)CCCN1C(=O)/C(=C\c2ccco2)SC1=S,2.82 µM (active)
14,Cc1ccnc(NS(=O)(=O)c2ccc(NC(=O)C3C4C=CC(C4)C3C(=O)O)cc2)n1 (stereo not given),35.5 µM (active)
15,COc1ccc(-n2cccc2/C=C2\C(=N)N3N=C(c4ccco4)SC3=NC2=O)cc1,14.1 µM (active)
